# Screening data: PubChem, National Center for Advancing Translational Sciences (NCATS)
# ELG1 DNA repair: qHTS screen for small molecules that inhibit ELG1-dependent DNA repair in human embryonic kidney (HEK293T) cells expressing luciferase-tagged ELG1. Potency, µM (doses to about 46.1 µM), for inactives: at the highest dose activity change, negative = inhibition, usual class: inhibitors. actives 2.3% (n = 330,000). HEK293T ELG1-luciferase reporter, luminescence, 16 h; DNA damage induced by 5-fluorouridine. AID 504467, 2011; further: potency means the concentration at half of the fitted maximal effect; nearly all actives have a fitted effect of over 55% in size
#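 Cells (2,000 per well) received 5-fluorouridine plus test compound or DMSO and were incubated 16 hr at 37 °C, 5% CO2. Luciferase activity was read by luminescence 30 min after ONE-Glo addition; signal suppression marked inhibition of damage-induced ELG1 function.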
# RORg inh: qHTS for inhibitors of ROR gamma transcriptional activity; Nuclear receptor ROR-gamma (Mus musculus), P51450; Drosophila S2 Gal4-RORgamma UAS-luciferase reporter, 20 h; Potency, µM (titrated, usually from 53.6 µM), for inactives: at the top dose activity change, negative = inhibition, hits mostly inhibitors; actives 5.4% (n = 310,000); AID 2551, 2010; further: potency means the concentration at half of the fitted maximal effect; nearly all actives have a fitted effect of over 60% in size
#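 In this cell-based reporter format, copper sulfate (700 uM final) drives Gal4–ROR gamma fusion expression from a metallothionein promoter in Drosophila Schneider cells; compounds preincubated 1 hr, reporter read after 20 hr at ambient temperature.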
# VP16 counter: VP16 counterscreen qHTS for inhibitors of ROR gamma transcriptional activity. Drosophila S2 Gal4-VP16 UAS-luciferase, luminescence, 20 h. Potency, µM (top dose mostly 53.6 µM), inactives show top-dose activity, negative = inhibition, usual class: inhibitors. actives 3.5% (n = 310,000). AID 2546, 2010;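 further: Gal4-VP16 expression switched on by copper sulfate through the metallothionein promoter; potency means the concentration at half of the fitted maximal effect; nearly all actives have a fitted effect of over 50% in size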
# TSHR antagonist: Antagonists of the Thyroid Stimulating Hormone Receptor: HTS campaign; TSHR-expressing cells, TSH-stimulated cAMP HTRF, 2 h; hits give low values; activity change, negative = inhibition, % at 11.5 µM; actives 0.2% (n = 330,000); AID 504810, 2011;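 active means activity change below a set negative limit, meaning inhibition stronger than a set level, cut at about -70% in these data; inconclusive means activity change between two set negative limits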
# Target sequence (P16473 whole entry, looked up): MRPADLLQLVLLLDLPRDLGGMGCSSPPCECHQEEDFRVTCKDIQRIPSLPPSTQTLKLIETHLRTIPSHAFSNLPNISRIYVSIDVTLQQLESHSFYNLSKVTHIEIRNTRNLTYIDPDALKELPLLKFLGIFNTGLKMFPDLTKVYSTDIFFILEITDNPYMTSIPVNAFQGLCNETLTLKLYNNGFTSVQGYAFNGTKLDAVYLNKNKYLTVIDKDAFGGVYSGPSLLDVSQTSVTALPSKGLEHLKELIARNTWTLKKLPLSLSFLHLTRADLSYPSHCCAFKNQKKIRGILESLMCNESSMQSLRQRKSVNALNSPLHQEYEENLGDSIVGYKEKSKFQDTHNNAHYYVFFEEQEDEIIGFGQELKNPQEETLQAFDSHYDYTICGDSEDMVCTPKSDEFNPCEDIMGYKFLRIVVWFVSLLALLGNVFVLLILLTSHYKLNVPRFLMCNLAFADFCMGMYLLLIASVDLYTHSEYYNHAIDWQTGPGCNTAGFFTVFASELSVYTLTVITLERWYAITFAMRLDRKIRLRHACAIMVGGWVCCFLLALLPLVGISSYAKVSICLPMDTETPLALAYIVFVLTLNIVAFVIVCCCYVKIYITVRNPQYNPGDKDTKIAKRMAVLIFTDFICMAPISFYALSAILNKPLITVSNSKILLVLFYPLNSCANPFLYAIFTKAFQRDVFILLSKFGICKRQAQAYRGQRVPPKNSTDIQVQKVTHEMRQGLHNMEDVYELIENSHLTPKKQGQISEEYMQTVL
#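 Cell-based HTRF cAMP assay; TSHR cells + compound, TSH EC80 (4nM final), 2 h, 37 deg C. Lysis with anti-cAMP cryptate and cAMP-d2, 30 min RT, read 665/620 nm.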
# Coupling enz: qHTS Assay for Inhibitors of Fructose-1,6-bisphosphate Aldolase from Giardia Lamblia: Coupling assay counterscreen | coupling enzyme system counterscreen, AmpLite Red fluorescence | activity change, negative = inhibition, % at 58.2 µM, hits read low | actives 0.67% (n = 290,000); in the data active means activity change below about -30%
#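 Counterscreen lacking aldolase: glyceraldehyde-3-phosphate coupling-enzyme reagent preincubated 10 min at RT with compound (at 57.5 uM final), then substrate/coupling system with AmpLite Red added; fluorescence read at 525/598 nm after 20 min RT.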
# * marks the source's active call; other numbers are inactive results; ? = inconclusive; . = no result shown; [ ] = remark or other dose. Hits are enriched below; roughly 8% of the tested compounds scored in any of these assays. Unless noted, the call rests on the fitted dose curve; in most records, active means well fitted curve in the direction sought with a large enough effect; inconclusive means small, poorly fitted or top-dose-only effect, or another doubt; inactive means no such curve, though single readings can be large; an effect the other way counts as inactive or inconclusive. On the % scale 0 is the no-effect control and ±100 the full control effect.
SMILES,ELG1 DNA repair,RORg inh,VP16 counter,TSHR antagonist,Coupling enz
Cn1c(=O)c2c(nc(N/N=C/c3ccc(OC(=O)c4ccco4)cc3)n2Cc2ccc(F)cc2)n(C)c1=O,16µM*,-11%,18µM*,-6,-3
O=C(CSc1n[nH]c(-c2ccncc2)n1)Nc1ccccc1C(F)(F)F,-3%,0%,17%,-7,-2
CCOc1ccc(S(=O)(=O)N2CCC(C(=O)OC(C)C(=O)N3CCOCC3)CC2)cc1 (stereo unspecified),5%,.,.,6,.
Cc1ccccc1N(CC(=O)NC1CCCCC1)C(=O)CCC(=O)Nc1nccs1,-15%,32%,2%,0,-1
Cc1cc(=O)[nH]c(-n2[nH]c(C)cc2=O)n1,15%,-20%,3%,0,-2
NC(=S)N/N=C1\CCOc2ccc(F)cc21,0%,5µM*,22µM*,36,4
COC(=O)c1ccc(NC(=O)CCc2nnc3ccc(N4CCC5(CC4)OCCO5)nn23)cc1,-13%,1%,-8%,-15,2
Cc1ccc(C(=O)Nc2ccc(C(=O)N/N=C/c3ccccn3)cc2)cc1,17%,?,?,7,0
OC1CCN(Cc2ccc(OCc3ccccc3)cc2)CC1,?,10µM*,?,-2,-1
CC(C)(CNC(=O)c1ccc(S(=O)(=O)Nc2ccc(Cl)cc2)cc1)N1CCOCC1,-1%,.,.,0,.
C=C1C(=O)[C@@]23[C@H](O)C[C@@H]4C(C)(C)CC[C@H](O)[C@@]4(C)[C@@H]2CC[C@@H]1[C@H]3O,6.5µM*,2.8µM*,5.6µM*,-24,6
C=CCn1c(-c2cccc(OC)c2OC)n[nH]c1=S,?,11µM*,?,14,1
O=C(O)c1ccccc1Cc1ccccc1,.,-18%,-5%,.,5
Cc1ccc2nsnc2c1NC(=O)c1ccc([N+](=O)[O-])cc1,16µM*,7.9µM*,?,-2,0
O=C(NNc1nc(-c2ccccc2)cs1)c1ccc(F)cc1,?,2µM*,11µM*,1,3
CCN(C(=O)c1coc(=O)c(Br)c1)c1ccc2c(c1)OCO2,26%,-13%,16%,-13,-42*
Cc1ccccc1CSCC(=O)N1CCN(c2ccccc2)CC1,?,41%,5%,-16,-1
Cc1nn(-c2ccccc2)c(C)c1C(=O)Nc1nnc(-c2ccco2)o1,6%,0.35µM*,-17%[0.365 µM],10,10
CCc1ccc(OCC(=O)NC(NC(=S)Nc2ccc(C)cc2C)C(Cl)(Cl)Cl)cc1 (stereo unspecified),-17%,10µM*,?,7,2
CCCN1C(=O)CC(c2ccco2)Sc2ccccc21 (stereo unspecified),9%,16µM*,?,-2,4
CCC1(C)Cc2nc3[nH]c(=S)n(-c4ccc(C)cc4)c(=O)c3cc2CO1 (stereo unspecified),25%,1.3µM*,14µM*,5,1
CC1(C)O[C@H]2O[C@@H]([C@H](O)CON3C(=O)c4ccccc4C3=O)[C@H](O)[C@H]2O1,.,-33%[10 µM],0%[10 µM],.,1
O=C(Nc1ccccn1)Nc1cccs1,?,22%,10µM*,4,-4
CSc1nc(N)nc2c1ncn2CC(=O)N[C@H](CO)Cc1c[nH]c2ccccc12,-4%,.,.,-8,.
Cc1cc(=O)n(CCCO)c(O)c1C#N,1%,-18%,-3%,3,-38*
SMILES,ELG1 DNA repair,RORg inh,VP16 counter,TSHR antagonist,Coupling enz
CC(C)CN1CCC2(CC1)CCN(C(=O)c1cccn1C)CC2,.,-20%,2%,.,-1
CC(Sc1nnc(N)s1)C(=O)Nc1ccc2c(c1)OCCO2 (stereo unspecified),25%,-3%,9%,-4,.
Cc1ccc(-c2ccc(C3C(C#N)=C(N)Oc4n[nH]c(C)c43)o2)cc1 (stereo unspecified),?,30%,11µM*,-5,-3
CCC1CCCCN1C(=O)COC(=O)c1ccc(Br)o1 (stereo unspecified),29%,.,.,6,.
CCNC(=S)N(Cc1ccco1)Cc1cc2cc(OCC)ccc2[nH]c1=O,?,18µM*,?,6,1
Cc1ccc(S(=O)(=O)NNC(=S)Nc2c(Cl)cccc2Cl)cc1,-22%,10µM*,?,1,9
O=C(N/N=C/c1ccc2cccc(OCc3ccccc3)c2n1)c1ccc(Cl)cc1,?,?,-4%,-3,12
COc1ccc2nc(NC(=O)c3cc(C)oc3C)sc2c1,?,?,?,1,-1
CC(C)CC(=O)NC(=S)Nc1ccccc1F,.,10µM*,?,.,-1
C=CCn1c(-c2cc(Cl)ccc2OC)n[nH]c1=S,0%,11µM*,18µM*,-1,2
COc1cccc2c1O/C(=N\O)C(C(=O)Nc1ccc(C)cc1)C2 (stereo unspecified),-24%,37%,6%,2,-4
Cc1cc(=O)n(CC(C)O)c(O)c1C#N (stereo unspecified),2%,-9%,-9%,20,-1
CN(C)S(=O)(=O)c1ccc(C(=O)NCCN2C(=O)S/C(=C\c3cccnc3)C2=O)cc1,0%,-6%,2%,8,-11
CCC1(c2ccccc2)NC(=S)N(c2ccc(C)cc2)N1 (stereo unspecified),?,5µM*,?,-2,3
CC(C)(C)Nc1nc(NN)nc(NC(C)(C)C)n1,15%,7.1µM*,20µM*,-8,2
O=C1c2ccccc2C(=O)c2c1oc(C(F)(F)F)c2C(=O)c1ccccc1,?,-8%,-14%,58,-3
CCC(C)C(=O)O[C@H]1C[C@@H](C)C=C2C=C[C@H](C)[C@H](CC[C@@H]3C[C@@H](O)CC(=O)O3)C21 (stereo partly specified),.,16%,-16%,.,5
COc1ccc(/C=N/Nc2cc(C)nc3ccccc23)cc1,-6%,?,?,3,-2
Nc1ccc2[nH]ncc2c1,?,3%,-6%,-1,-42*
C=CCn1c(=O)c(C(=O)NC2CC2)c(O)c2cc(OC)c(OC)cc21,-4%,-16%,2%,33,2
